# According to the supplement of paper PMC10338343:
# ± gives the standard deviation.
# Test system: EfPiwi piRISC loaded with L1MC piRNA (26 nt)
# Experiment: pre-steady-state target cleavage rate (min^-1); auxiliary factor: none (no Gtsf1); guide: L1MC piRNA 5'p-UAACUAAAUACUAUGCAAGCUGUAGG; MIWI and MILI are mouse PIWI proteins and EfPiwi is from a freshwater sponge; tags in brackets are library labels; higher = faster piRNA-guided slicing of the target
# Method: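 Cleave-'n-Seq: a library of target RNAs (target site in constant flanks) at […] was incubated with 1 nM active freshwater sponge Ephydatia fluviatilis Piwi piRISC (synthetic 5'-monophosphorylated piRNA guide) with or without 500 nM EmGtsf1 at 33 °C for 1 min to 16 h. Uncleaved targets were sequenced and the pooled three trials fitted to a burst-and-steady-state model to give the pre-steady-state cleavage rate (min^-1). Sequence is the target site only. Fits with R² ≤ 0 are excluded.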
row,Sequence,pre-steady-state target cleavage rate
1,UCCUGGUACAGGAUGCAUAGUAUUUUCAAA,< 0.0001
2,UCCUGGAUGUCGUUGCAUAGUUUUAGUUA,< 0.0001
3,UCCUGGAUGUCGUUCAUAGUAUUUAGUUA,< 0.0001
4,UCCUGGAUGUCCUUGCAAAGUAAUUAGUUA,< 0.0001
5,UCCUGGAUGUCGAACGUUAGUAUUUAGAUA,< 0.0001
6,UCCUGGAUGUCGAUGCAUAGUCAUUUAGUUA,< 0.0001
7,UCCUGGAUGAGCUUGCAUAGUAAUUAGAAA,< 0.0001
8,UCCUGGAUGUCCUUCGUUAGUAUUUAGUUA,< 0.0001
9,UCCUGGAUGUCCUUGCAUAGUUUUUAGUAA,< 0.0001
10,UCCUGGAUGUCGAACGUUACUAUUAAGUUA,< 0.0001
11,UCCUGGAUCAGCUUGCAUAGUAUUUUAGUUA,0.0111 ± 0.0065
12,UCCUGGAUCAGCUUGCAUAGUGUUUAGUUA,0.00696 ± 0.0045
13,UCCUGGAUGUCGUAGCAUAGUAUUUUGUUA,< 0.0001
14,UCCUGGAUGUCGAACGUAUGUAUAUUAGUUA,< 0.0001
15,UCCUGCAUGAGCUUGCAUAGUAUUUAGAAA,< 0.0001
16,UCCUGCUAGAGCUUGCAUAGUAUUUAGAAA,< 0.0001
17,UCCUGGAUGUGCUUGCAAAGUAUUUUGUUA,< 0.0001
18,UCCUGGAUGUCGAAGCAUAGUAUUUAGUUU [g2:g16:cont:t1U],< 0.0001
19,UCCUGGAUGUCGAACGUUCGUAUUUAGUUA,< 0.0001
20,UCCUGGAUGUCGAUGCAAGUAUUUAGUUA,< 0.0001

row,Sequence,pre-steady-state target cleavage rate
1,UCCUGGAUGUCGUUGCAUAGUAUAAUGUUA,< 0.0001
2,UCCUGGAUGUCGAACGUAUCUAUUUAGAAA [g4:g10:cont:t1A],< 0.0001
3,UCCUGGAUGUCGAACGUUAGUCAUUUAGUUA,< 0.0001
4,UCCUGGAUGUCCUUGCUAAGUAUUUAGUUA,< 0.0001
5,UCCUGGAUGUCGAAGCAAAGUAUUUAGAUA,< 0.0001
6,UCCUGCUACAGCUUGCAUACAUAAAUCAAA [g12:g25:cont:t1A],< 0.0001
7,UCCUGGAUGUCGAUCCAUAGUAUUUACUUA,< 0.0001
8,UCCUGGAUGUCGAAGCAAAGUAUUUACUUA,< 0.0001
9,UCCUGGAUGUCGAAGCAUAGAUAUUUAGUUA,< 0.0001
10,UCCUGGAUGUCGAACGAUAGUAUUUGAGUUA,< 0.0001
11,UCCUGGAUGUCGAACGAAAGUUUUUAGUUA,< 0.0001
12,UCCUGGAUGAGCUUGCAUAGUAGUUUAGUUA,0.0124 ± 0.0079
13,UCCUGGAUGUCGUUGCAUAGUAUUUAUUA,< 0.0001
14,UCCUGGAUGUCGAACGUUAGUAUUUAGUUU [g2:g13:cont:t1U],< 0.0001
15,UCCUGCUACAGCUUGCAUAGUAUUUAGCUA,< 0.0001
16,UCCUGGAUGUCGAUGCAUAGUAUUUACAAA,< 0.0001
17,UCCUGGAUGUCGAACGAGUAGUAUUUAGUUA,< 0.0001
18,UCCUGGAUGUCGAACGAUAGUAUUUAGUUU [g2:g14:cont:t1U],< 0.0001
19,UCCUGGAUCAGCUUGCAUAGUACUUAGUUA,0.0113 ± 0.0052
20,UCCUGGAUGUCGAUGCAUUGUAUUAAGUUA,< 0.0001
